# Experimental data: PubChem BioAssay (EPA / NIEHS)
# Results filed as inconclusive are left out. Calls of active or inactive are those of the source. Rule for the calls, unless noted: active = hit-call score of the fitted dose curve at least 0.9, where 1 is the maximum; inactive = score below 0.9.
# Tests used:
# [1] = CCTE_Harrill_HTTr_Apoptosis_MCF7: CCTE's 6-hour Apoptosis Assessment for the High-Throughput Transcriptomics (HTTr) Platform, in MCF-7 cells cultured in DMEM + 10% fetal bovine serum, Harrill Lab (AID 2284011)
# Method in brief: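 Cells are dosed with test chemicals at eight concentrations and imaged 6 hours later for caspase-3/7 activity using a green fluorogenic detection reagent. Activity is fitted in both directions against DMSO controls.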
# [2] = CCTE_Harrill_HTTr_CellCount_MCF7: CCTE's Cell Proliferation Assessment for the High-Throughput Transcriptomics (HTTr) Platform, Harrill Lab (AID 2284012; active = hit-call score of the fitted dose curve at least 0.9, where 1 is the maximum;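 note: count of Hoechst-stained nuclei per well by high-content imaging in MCF-7 cells; cells exposed to compound for six hours; intended direction is loss of nuclei count meaning fewer cells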)
# Method in brief: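 For this full-screen endpoint, MCF-7 cultures received eight compound dilutions for six hours. Well nuclei counts from Hoechst imaging were analyzed relative to DMSO.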
smiles,measurement,setting,value
COC(=O)Nc1nc2ccc(S(=O)c3ccccc3)cc2[nH]1 (configuration not stated),outcome,[1],inactive
same,outcome,[2],inactive
